Out of some 5,500 compounds screened, about 2,000 (36%) were called active. Inconclusive results (about 18%) are left out. No stated cut-off is given here; in the data, active means normalized growth mostly below about 0.91 (no sharp cut-off); inconclusive means no clear call, values can overlap the other calls; inactive means mostly above about 0.92. Some of the results follow.
Assay: chemical genetic growth profiling, strain panel (AID 1159580);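 further: tested at 20 µM; growth read once vehicle control cultures reached saturation at 30 °C; 1 = growth at the plate median or of vehicle wells; lower values mean less growth of the strain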
Conditions: S. cerevisiae deletion strains, growth OD
[1] = locus YAL040C, strain CLN3, active compounds read low
[2] = locus YDR363W, strain ESC2, active compounds read low
[3] = locus YER002W, strain NOP16, active compounds read low
[4] = locus YNL175C, strain NOP13, active compounds read low
[5] = locus YNL197C, strain WHI3, active compounds read low
[6] = locus YNL224C, strain SQS1, active compounds read low
[7] = locus YOR083W, strain WHI5 (second series), active compounds read low

Measured: normalized growth

O=C(O)[C@H]1NCCC[C@H]1C(=O)O
inactive: [1] 1.06 | locus YCL061C, strain MRC1 (second series), active compounds read low 0.986 | locus YDR150W, strain NUM1, active compounds read low 1.01 | [2] 0.991 | [3] 0.993 | locus YMR263W, strain SAP30, active compounds read low 0.99 | locus YMR307W, strain GAS1, active compounds read low 0.991 | locus YNL128W, strain TEP1, active compounds read low 0.994 | [4] 1 | [5] 0.982 | [6] 0.999 | [7] 0.984 | locus YPL055C, strain LGE1, active compounds read low 1 | locus YPL241C, strain CIN2, active compounds read low 0.996

N[C@@H](CS(=O)O)C(=O)O
inactive: [1] 0.98 | [2] 1.01 | [3] 0.98 | locus YGR078C, strain PAC10, active compounds read low 1.01 | locus YGR229C, strain SMI1, active compounds read low 0.954 | [4] 0.987 | [5] 1.02 | [6] 1.02 | [7] 1.02

— PubChem BioAssay AID1159580 (chemical genetic matrix, 2015)
